Potency and activity (max response) data for 12 compounds are collected here from PubChem BioAssay (NCATS).

Assay [1] is described as follows: Viability qHTS for spleen associated tyrosine kinase inhibitor (SYKi) naive MV4-11 cells (AID 1963823). Further: nearly all actives have a fitted effect of over 40% in size. The method in brief:
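Luminescence from CellTiter-Glo, developed 10 min at room temperature, gave viability of MV4-11 cells never exposed to SYK inhibitor. Cells (500/well) had been incubated with compounds for 72 hr under standard culture conditions.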

The nature of assay [2]: Viability qHTS for spleen associated tyrosine kinase inhibitor (SYKi) drug resistant MV4-11 cells (AID 1963824). Further: nearly all actives have a fitted effect of over 35% in size. In a few lines:
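SYK inhibitor-resistant MV4-11 AML cells, 500 per well, added to predispensed compounds and incubated 72 hr at 37 C, 5% CO2. Viability measured by CellTiter-Glo luminescence after 10 min at room temperature.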
(Quantitative high-throughput screening tests each substance at several concentrations.)

Assay [3] is described as follows: Quantitative highthroughput screen to assess conditional lethalithy of NOMO1 cells grown in RPMI1640 with untreated serum (RPMI+s) (AID 1963876). Further: nearly all actives have a fitted effect of over 35% in size.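 On Viability: 100% = DMSO wells and 0% = empty wells without cells.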 In a few lines:
(§1)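 Each medium arm—HPLM with 10% dialyzed FBS, or RPMI1640 with 5 mM glucose and 10% untreated or dialyzed FBS—was screened against an 11-point, 3-fold compound titration for 48 h at 37 °C, with CellTiter-Glo luminescence as endpoint.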

A short description of assay [4]: Quantitative highthroughput screen to assess conditional lethalithy of P12 Ichikawa cells grown in Human Plasma-Like Medium with dialyzed fetal bovine serum (HPLM+ds) (AID 1963879). Further: nearly all actives have a fitted effect of over 35% in size. On Viability: series mostly up to about 46 µM. The following applies: Potency: viability. The method in brief:
as §1

A short description of assay [5]: Quantitative highthroughput screen to assess conditional lethalithy of P12 Ichikawa cells grown in RPMI1640 with dialyzed fetal bovine serum (RPMI+ds) (AID 1963880). Further: nearly all actives have a fitted effect of over 35% in size.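 On Viability: 100% = DMSO wells and 0% = empty wells on each plate.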 The conditions noted are these: Potency: P12-Ichikawa viability. The method in brief:
as §1

Assay [6] is described as follows: Quantitative highthroughput screen to assess conditional lethalithy of SEM cells grown in Human Plasma-Like Medium with dialyzed fetal bovine serum (HPLM+ds) (AID 1963882). Further: nearly all actives have a fitted effect of over 35% in size. On Viability: series mostly up to about 46 µM. In a few lines: as §1
A short description of assay [7]: Quantitative highthroughput screen to assess conditional lethalithy of SEM cells grown in RPMI1640 with unreated serum (RPMI+s) (AID 1963883). Further: nearly all actives have a fitted effect of over 35% in size.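 On Viability: 100% = DMSO wells and 0% = empty wells without cells.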 In a few lines: as §1
A short description of assay [8]: Quantitative highthroughput screen to assess conditional lethalithy of SEM cells grown in RPMI1640 with dialyzed fetal bovine serum (RPMI+ds) (AID 1963884). Further: nearly all actives have a fitted effect of over 35% in size.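 On Viability: series mostly up to about 46 µM; 100% = DMSO control wells and 0% = empty wells without cells.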 In a few lines:
as §1

Assay [9] can be described thus: Cellular viability qHTS for adrenocortical cancer (ACC) cell line NCI-H295R (AID 1963990). Further: nearly all actives have a fitted effect of over 60% in size. In a few lines:
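Compound titrations (up to 46 uM final) are applied to NCI-H295R cultures for 48 h at 37C. Viable cell number is estimated by CellTiter-Glo signal, normalised to DMSO and doxorubicin controls.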

Assay [10] can be described thus: Quantitative highthroughput screen to assess conditional lethalithy of NOMO1 cells grown in RPMI1640 with dialyzed fetal bovine serum (RPMI+ds) (AID 1963877). Further: nearly all actives have a fitted effect of over 30% in size.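 On Viability: series mostly up to about 46 µM; 100% = DMSO control wells and 0% = empty wells.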 In a few lines: as §1
Assay [11] is described as follows: Quantitative highthroughput screen to assess conditional lethalithy of NOMO1 cells grown in Human Plasma-Like Medium with dialyzed fetal bovine serum (HPLM+ds) (AID 1963878). Further: nearly all actives have a fitted effect of over 35% in size.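 On Viability: 100% = DMSO wells and 0% = empty wells on each plate.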 The method in brief: as §1
The nature of assay [12]: Cellular viability qHTS for adrenocortical cancer (ACC) cell line SW-13 (AID 1963989). Further: nearly all actives have a fitted effect of over 65% in size.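 On activity (max response): cells grown in serum-free medium with ITS supplement; on the % scale 0 is the no-effect control and ±100 the full control effect.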 The conditions noted are these: SW-13 ACC cells viability, CellTiter-Glo, 48 h; activity (max response): active compounds read low. The method in brief:
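48 h treatment, SW-13 in ITS/DMEM serum-free; doses up to 46 uM; readout CellTiter-Glo luminescence; curve fit four-parameter logistic.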

Assay [13] in a line: Quantitative highthroughput screen to assess conditional lethalithy of P12 Ichikawa cells grown in RPMI1640 with untreated serum (RPMI+s) (AID 1963881). Further: nearly all actives have a fitted effect of over 35% in size.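 On Viability: series mostly up to about 46 µM; 100% = DMSO wells and 0% = empty wells without cells.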 The following applies: Potency: viability. In a few lines: as §1

Values joined by “and” are separate entries in the source; they are usually repeats but may differ in a detail not shown here. Equal values may be shown once. Records with an inconclusive call do not appear. Unmarked numbers belong to inactive results. Active and inactive are the calls of the source. The call rests on the fitted dose curve; in most records, active means well fitted curve in the direction sought with a large enough effect; inconclusive means small, poorly fitted or top-dose-only effect, or another doubt; inactive means no such curve, though single readings can be large; an effect the other way counts as inactive or inconclusive.
Potency means the concentration at half of the fitted maximal effect.

As for `CN1CCN(c2ncc(-c3cc(Cl)cc(Cl)c3Cl)c(N)n2)CC1`, the Potency was 16600 nM (active) in assay [1]; 16600 nM (active) in assay [2]; 332 nM (active) in [3]; 2640 nM (active) in assay [4]; 3720 nM (active) in assay [5]; 22.4 µM (active) in assay [9]. For the same compound, the Potency entry in assay [6], in assay [7] and in assay [8] was “inactive” in each case.
As to `O=C(Nc1cn[nH]c1-c1nc2ccc(CN3CCOCC3)cc2[nH]1)NC1CC1`, the Potency was 25.9 nM (active) in [1]; 73.1 nM (active) and 51.7 nM (active) and 132 nM (active) in assay [2]; 18700 nM (active) in assay [10]; 14800 nM (active) in [11]; 41.8 nM (active) in [7]; 33.2 nM (active) in [8]. Further, the Potency in assay [12] is 3.16 µM (active).
As to `CNC(=O)c1cc(Oc2ccc(NC(=O)Nc3ccc(Cl)c(C(F)(F)F)c3)c(F)c2)ccn1`, the Potency is 296 nM (active) in assay [1]; 291 nM (active) and 590 nM (active) in [2]; 3320 nM (active) in assay [11]; 372 nM (active) in assay [7]; 332 nM (active) in assay [8]; 3.98 µM (active) in [12]. In addition, the Potency in assay [9] is 7.08 µM (active). Also, the Potency result in assay [10] and in assay [5] was “inactive” in each case.
For the compound `COC(=O)Nc1cc(Nc2cc(NC3CC3)c3ncc(C#N)n3n2)c(Cl)c(N2CCN(C)CC2)c1`, the Potency in [1] was 417 nM (active); in [2] it was 662 nM (active); in [10] it was 7410 nM (active); in [11], 16600 nM (active); in [4], 20900 nM (active); in assay [5] it was 11700 nM (active). Further, the Potency in assay [13] was 14800 nM (active); in assay [6] it was 4170 nM (active); in assay [7], 2630 nM (active); in assay [8] it was 2340 nM (active); in assay [9], 2.24 µM (active).
Take `CC1(C)CC(=O)c2c(C(F)(F)F)nn(-c3ccc(C(N)=O)c(NC4CCC(O)CC4)c3)c2C1` (stereo unspecified): the Potency in assay [1] is 20.9 nM (active); in [2], 33.2 nM (active); in assay [10] it was 187 nM (active); in assay [11], 235 nM (active); in [4], 235 nM (active); in assay [5], 148 nM (active). In addition, the Potency in assay [13] was 148 nM (active); in assay [6], 148 nM (active); in [7] it was 148 nM (active); in assay [8], 148 nM (active); in assay [12], 0.224 µM (active); in [9], 0.447 µM (active).
On to `CC(C)(C)C(=O)Oc1ccc(S(=O)(=O)Nc2ccccc2C(=O)NCC(=O)O)cc1`, for which the Potency result in assay [1], in assay [2], in assay [10], in assay [11], in [4] and in assay [5] was “inactive” each time. Further, the Potency result in assay [13], in [6], in assay [7], in assay [8] and in assay [9] was “inactive” each time. The activity (max response) in assay [12] was 1.32% and -4.44%.
As to `CC(C)(C)C(=O)OCOP(=O)(COCCn1cnc2c(N)ncnc21)OCOC(=O)C(C)(C)C`, the Potency was 944 nM (active) and 372 nM (active) in [1]; 944 nM (active) and 411 nM (active) in assay [2]; 418 nM (active) in assay [10]; 1180 nM (active) in [11]; 526 nM (active) in assay [4]; 469 nM (active) in assay [6]. Also, the Potency in assay [7] is 105 nM (active); in [8] it was 105 nM (active); in assay [9], 18.4 µM (active) and 12.6 µM (active).
As for `CN1CC[C@@H](c2c(O)cc(O)c3c(=O)cc(-c4ccccc4Cl)oc23)[C@@H](O)C1`, the Potency in assay [1] was 525 nM (active); in [2] it was 296 nM (active); in [10] it was 418 nM (active); in assay [11] it was 264 nM (active); in assay [4] it was 743 nM (active); in assay [5], 590 nM (active). Moreover, the Potency in assay [13] was 662 nM (active); in [6] it was 372 nM (active); in assay [7], 418 nM (active); in [8], 469 nM (active); in assay [12] it was 2.24 µM (active); in assay [9], 1.26 µM (active).
With `Cc1cnc(NC(=O)Nc2cc(Br)c(C)cc2OC[C@@H]2CNCCO2)cn1`, the Potency in assay [1] is 1320 nM (active); in assay [2] it was 1180 nM (active); in assay [10], 1660 nM (active); in assay [11], 1180 nM (active); in assay [5], 13200 nM (active); in assay [7], 935 nM (active). For the same compound, the Potency in assay [8] is 590 nM (active); in assay [9] it was 2.51 µM (active).
Consider `C#Cc1cccc(Nc2ncnc3cc(OCCOC)c(OCCOC)cc23)c1`, for which the Potency was 3.76 µM (active) and 1.86 µM (active) in assay [1]; 6.68 µM (active) and 2.31 µM (active) in [2]; 4.11 µM (active) and 8.91 µM (active) in assay [12]; 6.51 µM (active) in [9]. Further, the Potency entry in assay [3] was “inactive”.
Consider `C=CC(=O)Nc1cccc(Oc2nc(Nc3ccc(N4CCN(C)CC4)cc3)ncc2Cl)c1`, for which the Potency was 206 nM (active) in assay [1]; 517 nM (active) and 525 nM (active) in [2]; 5900 nM (active) in [10]; 2350 nM (active) in assay [6]; 1870 nM (active) in assay [8]; 1.26 µM (active) in assay [12]. Moreover, the Potency in assay [9] is 2.51 µM (active). Also, the Potency entry in assay [11] was “inactive”.
For `CC(=O)O[C@H]1C(=O)[C@@]2(C)C([C@H](OC(=O)c3ccccc3)[C@]3(O)C[C@H](OC(=O)[C@H](O)[C@@H](NC(=O)c4ccccc4)c4ccccc4)C(C)=C1C3(C)C)[C@]1(OC(C)=O)CO[C@@H]1C[C@@H]2O` (stereo partly specified), the Potency in assay [1] is 5.1 nM (active) and 8.3 nM (active); in assay [2], 3.6 nM (active) and 7.4 nM (active); in [3], 1.3 nM (active); in [9], 0.1 µM (active).
